Screening data from PubChem.
Rango release inh – prevents RanGTP from dissociating the Rango-importin beta complex; O95149+P62826; Biochemical FRET Rango-importin beta, RanGTP-induced dissociation; Potency, µM (highest dose often 46.1 µM), without a hit: at the top dose activity change, negative = inhibition; 0.071% of 340,000 active; note: potency is the fitted concentration of half-maximal effect; % of control where 0% means no effect; nearly all actives have a fitted effect of over 45% in size
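Two FRET readings bracket the reaction: one 5 min after compound meets Rango–importin beta, another 45 min after RanGTP-RCC1 (0.6 uM Ran, 0.2 uM RCC1, 2 mM GTP) is added. Only the second defines inhibition.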
CBFb RUNX1 block – blocks binding between human CBF-beta and RUNX1 | Q01196+Q13951 | AlphaScreen CBFb-His/RUNX1-biotin binding, biochemical | Potency, µM (titrated, usually from 59.8 µM), for the others: top-dose activity, negative = inhibition, usual class: inhibitors | 230,000 tested, under 10 active | AID 1477; active = well fitted curve in the direction sought with a large enough effect; inconclusive = small, poorly fitted or top-dose-only effect, or effect the other way, or another doubt; inactive = no such curve, though single readings can be large or run the other way; note: % of control where 0% means no effect
Target sequence (Q01196 whole entry, looked up): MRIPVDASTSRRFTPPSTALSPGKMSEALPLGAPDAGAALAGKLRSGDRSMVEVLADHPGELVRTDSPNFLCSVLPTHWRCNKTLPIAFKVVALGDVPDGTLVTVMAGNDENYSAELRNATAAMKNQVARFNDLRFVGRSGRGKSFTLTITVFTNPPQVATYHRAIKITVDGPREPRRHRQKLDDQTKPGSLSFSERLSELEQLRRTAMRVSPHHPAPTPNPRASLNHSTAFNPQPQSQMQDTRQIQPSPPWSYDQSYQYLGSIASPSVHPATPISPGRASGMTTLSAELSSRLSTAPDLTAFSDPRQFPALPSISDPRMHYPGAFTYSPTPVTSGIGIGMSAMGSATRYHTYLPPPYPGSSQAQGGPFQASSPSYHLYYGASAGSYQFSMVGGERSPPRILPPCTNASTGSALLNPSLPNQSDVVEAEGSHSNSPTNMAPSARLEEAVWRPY
Target sequence (Q13951 whole entry, looked up): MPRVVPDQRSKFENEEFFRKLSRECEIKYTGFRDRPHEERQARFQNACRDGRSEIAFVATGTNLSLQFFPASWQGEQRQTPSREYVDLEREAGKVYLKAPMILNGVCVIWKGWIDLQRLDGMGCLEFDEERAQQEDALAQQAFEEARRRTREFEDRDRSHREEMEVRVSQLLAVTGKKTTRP
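Room-temperature protein-protein interaction test with 30 nM each of His-tagged CBF-beta and biotinylated RUNX1, 15 min with compound, then 90 min with nickel plus streptavidin beads. Signal read in AlphaScreen mode.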
Rango-impB inh – prevents formation of the Rango-importin beta complex. Rango CFP/YFP FRET sensor + importin beta, 45 min. Potency, µM (top dose mostly 92.2 µM), inactives show at the top dose inhibition of complex formation. 0.031% of 340,000 active. AID 540263;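 note: potency is the fitted concentration of half-maximal effect; 0% = DMSO wells and 100% = buffer wells lacking importin beta; nearly all actives have a fitted effect of over 15% in size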
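Inhibition scored from the CFP 486 nm/YFP 530 nm FRET ratio 45 min after adding 0.125 microM importin beta to 50 nM Rango biosensor preincubated 5 min with compound (room temperature, PBS with DTT, Tween-20, BSA). No-importin wells as positive control.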
ClpP mod – qHTS Assay for Activators of ClpP. purified B. subtilis ClpP, FRET peptide cleavage, 20 min. Potency, µM (titrated, usually from 57.5 µM), inactives show at the top dose activity change, negative = active. ATP-dependent Clp protease proteolytic subunit (Bacillus subtilis (strain 168)), P80244. AID 651965, 2013. 1.9% of 340,000 active; active = well fitted falling curve with a large enough effect; inconclusive = small, poorly fitted or top-dose-only effect; inactive = no such curve, though single readings can be large or run the other way; note: potency is the fitted concentration of half-maximal effect; the source files actives as falling curves though it sought activators and does not explain the sign; nearly all actives have a fitted effect of over 65% in size
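FRET quenching reversal measured ClpP activation: 10 microg/mL B. subtilis ClpP at pH 8 with the FRET-FV decapeptide, read at 430 nm after 320 nm excitation. The 20-min minus 0-min signal was scaled between DMSO/no-enzyme wells and ADEP (5.8 microM final).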
MBNL1-CUG inh – MBNL1-poly(CUG) RNA binding inhibition; Q9NR56; TR-FRET MBNL1-His/biotin-(CUG)12 binding, 665/545 ratio; Potency, µM (series often up to 57.5 µM), for inactives: at the top dose activity change, negative = inhibition, most hits filed as inhibitors; AID 2675; 0.036% of 280,000 active; active = well fitted inhibition curve with a large enough effect in the signal ratio, with a control signal flat, not every such curve was filed as active; inconclusive = small, poorly fitted or top-dose-only effect, or effect the other way, or a change in a side signal; inactive = no such curve, though single readings can be large or run the other way; the % refers to the signal ratio; note: potency is the fitted concentration of half-maximal effect; % is set by controls: 0 for no effect and ±100 for the full control effect
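TR-FRET between His-tagged MBNL1 and biotin-(CUG)12 RNA, detected with Tb anti-His antibody (0.055 ng/ul) and streptavidin-XL665 (5 nM), 60 min at room temperature. Compounds titrated 92 nM to 58 uM; 665/545 nm ratio normalized to buffer and complex controls.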
* marks the source's active call; other numbers are inactive results; ? = inconclusive; nt = not tested or not shown; ! = not active in a repeat; [ ] = remark or other dose. This excerpt belongs to a sample that is enriched for hits. Unless noted, calls come from the whole dose curve.

SMILES	Rango release inh	CBFb RUNX1 block	Rango-impB inh	ClpP mod	MBNL1-CUG inh
Cc1nc2c3cccnc3nn2c(C)c1CCC(=O)NCc1ccccc1Cl	nt	nt	nt	4.8%	nt
COc1ccc(Cn2ccc3nc(C)c(C(=O)Nc4ccc(F)cc4)cc3c2=O)cc1	nt	nt	nt	-10.4%	nt
CCOc1ccc(CNC(=O)C2CCCN(S(=O)(=O)c3ccc4c(ccn4C)c3)C2)cc1 (stereo unspecified)	nt	nt	nt	-3.2%	nt
Cc1ccc(NS(=O)(=O)c2cc(-c3cc(C)no3)ccc2C(C)C)nc1	5.1%	nt	-2.9%	-27.7%	-4.1%
CC(C)c1nc2sc3c(=O)n(N)cnc3c2c2c1COC(C)(C)C2	-0.1%	1.8%	-1.8%	15.8µM*	14.9%
COc1ccc(NC(=O)c2sc3nc4c(cc3c2N)CCCCCC4)cc1Cl	nt	nt	nt	12.6µM*	nt
CCCc1nnc(NC(=O)Cc2coc3ccc(C)cc23)s1	nt	nt	nt	0.0%	nt
COc1ccc(C2C3=C(CC(C)(C)CC3=O)Nc3n[nH]c(C)c32)cc1 (stereo unspecified)	-0.4%	1.5%	-0.7%	35.5µM*	3.5%
CCCCCNCC(=O)Nc1cccc(C(=O)Nc2cccc(C(F)(F)F)c2)c1	18.9%	14.1%	2.5%	28.2µM*	7.1%
CCCCS(=O)(=O)N1C2=NC(C(=O)OC)=C(C(=O)OC)[C@@H]3Nc4ccccc4[C@]23C[C@H]1C(=O)OC	nt	-6.7%[13.1 µM]	nt	nt	nt
CSc1nc(=O)[nH]c2nc[nH]c12	nt	nt	nt	-17.2%	nt
CCOC(=O)C1=C(C)NC(C)=C(C(=O)OCC)C1C(=O)O	6.6%	3.8%	-0.5%	0.4%	-4.7%
COC(=O)c1cc(NS(=O)(=O)c2ccc(NCc3cccnc3)c([N+](=O)[O-])c2)cc(C(=O)OC)c1	-3.6%	-0.8%	0.1%	28.2µM*	1.6%
COC(=O)c1[nH]c2ccccc2c1NC(=O)CN1CCN(C/C=C/c2ccccc2)CC1	9.7%	-2.1%	2.1%	22.4µM*	15.4%
CCC(=O)Nc1c(-c2ccc(OC)cc2)c(=O)c2ccccc2n1C	8.5%	1.3%	-3.0%	35.5µM*	-0.5%
OCCC1CN(CCCc2ccccc2)CCN1Cc1ccc(F)cc1 (stereo unspecified)	-1.2%	nt	2.4%	31.6µM*	-6.9%
CCOC(=O)CCSCC(=O)N1N=C(c2cccs2)CC1c1ccc(C)cc1 (stereo unspecified)	-10.3%	1.4%	2.9%	28.2µM*	7.9%
COc1ccc(O)c(C(=O)c2cnc3nc4ccccc4n3c2)c1	5.3%	-0.1%	?	28.2µM*	8.3%
NC(=O)C1CCN(C(=S)c2cccs2)CC1	3.4%	4.6%	2.7%	-1.6%	8.1%
Cc1cc(=O)oc2cc(OC(C)C(=O)Nc3ccc(N4CCCCC4)cc3)ccc12 (stereo unspecified)	9.8%	nt	2.2%	-1.5%	-0.5%
Cc1ccccc1Cn1ccc(NC(=O)c2nn(C)cc2[N+](=O)[O-])n1	22.2%	-6.6%	5.2%	28.2µM*	?
O=C(Cn1ncc2ccsc2c1=O)N1CCN(c2ccc(F)cc2)CC1	nt	nt	nt	0.4%	nt
O=[N+]([O-])c1ccc(O)c(-c2nn[nH]n2)c1	4.7%	-12.3%	2.4%	25.1µM*	?
COc1ccc(-c2cc3ccccc3n2CC(O)CN2CCOCC2)cc1 (stereo unspecified)	-9.1%	-1.0%	-3.3%	8.91µM*	-0.7%
CCN1CCc2c(C#N)c(N3CCOCC3)nc(NCCO)c2C1	-5.0%	1.5%	?	8.91µM*	-2.6%
SMILES	Rango release inh	CBFb RUNX1 block	Rango-impB inh	ClpP mod	MBNL1-CUG inh
COCCOC(=O)C1=C(C)NC(=O)NC1c1cn(-c2ccccc2)nc1-c1cccs1 (stereo unspecified)	-4.3%	-0.4%	-2.0%	-6.0%	-5.1%
CC1CCc2c(sc3nc(-c4cc5ccccc5oc4=O)nc(Cl)c23)C1 (stereo unspecified)	nt	nt	nt	3.5%	nt
CCCCC(=O)Nc1cc(N(C)C)nc2ccccc12	?	-0.7%	-0.1%	8.91µM*	5.3%
COc1ccc(CCNC(=O)C2CCC(=O)N(CC3CCCCC3)C2)cc1 (stereo unspecified)	9.3%	nt	3.1%	31.6µM*	-8.4%
COC(=O)c1[nH]c2cc(OC)c(OC)cc2c1NC(=O)CN1CCN(Cc2ccccc2)CC1	nt	-0.7%	nt	nt	-0.9%
Cc1[nH]n2c(=O)c3c(nc2c1-c1ccccc1)CCC3	0.5%	12.0%	-4.0%	31.6µM*	-3.9%
C=C(C(=O)C(C)(C)O)C(O)c1ccc([N+](=O)[O-])cc1 (stereo unspecified)	nt	-7.1%	nt	nt	nt
NC(=O)c1cc([N+](=O)[O-])ccc1NCc1cccc2ccccc12	13.9%	nt	-3.3%	0.4%	nt
CCCCn1cc2c(c1-c1ccc(Br)cc1)c(=O)n(C)c(=O)n2C	nt	nt	nt	4.1%	nt
Cc1cc(-c2cc(-c3ccc(Cl)cc3)on2)nc(NC2CCCC2)n1	30.1%	7.2%	0.5%	25.1µM*	4.2%
O=S(=O)(c1ccc(OC(F)(F)F)cc1)N1CCN(c2nc(-c3cccs3)nc3ccccc23)CC1	nt	nt	nt	4.3%	nt
O=C(NCCc1ccccc1)c1ccc(Cn2c(SCc3cccc(F)c3)nc3cccnc32)cc1	nt	nt	nt	4.6%	nt
CCCn1c(-c2ccc(OC)cc2)nc2nc3ccccc3nc21	?	-0.1%	-5.8%	28.2µM*	26.6%
CC(C1=C(CCN(C)C)Cc2ccccc21)c1ccccn1 (stereo unspecified)	-6.2%	nt	1.9%	31.6µM*	nt
COc1ccc(OCC(=O)Nc2nc(-c3ccc(Br)cc3)ns2)cc1	nt	nt	nt	-0.6%	nt
CCOc1ccc(/C=C/C(=O)Nc2ccc(OC)cc2[N+](=O)[O-])cc1	7.4%	-8.2%	?	10µM*	7.8%
O=C(Nc1ncc2c(n1)-c1ccccc1OC2)c1ccc(Cl)cc1Cl	-0.3%	-0.8%	3.9%	35.5µM*	4.4%
COC(=O)C/C=C\[C@H](C)[C@H](CO)NS(=O)(=O)c1ccc(C)cc1	nt	2.8%[13.1 µM]	nt	nt	nt
CCCn1cnc2c(Sc3c([N+](=O)[O-])ncn3C)nc(N)nc21	-2.7%	nt	-1.7%	?	nt
CCc1ccc(-c2cc(C)no2)cc1S(=O)(=O)Nc1ccc(C)cn1	-9.5%	nt	0.4%	31.6µM*!	-10.1%
Cc1nn(C(C)(C)C)c(OC(=O)C2CCCC2)c1S(=O)(=O)c1ccccc1	0.4%	4.9%	2.8%	11.2µM*	-4.6%
CCN(CC)CCNC(=O)c1ccc(Cn2c(=O)c3cccn3c3cccnc32)cc1	nt	nt	nt	-25.1%	nt
CCCn1c(=N)n(CC(=O)OCC)c2ccccc21	-6.8%	-6.7%	6.0%	0.8%	4.2%
